About 83,000 compounds went through this panel and 20% of them were active in at least one assay; those are over-represented in the sample as a whole.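 Each cell line was grown in a 96-well plate and treated with one concentration of compound for 48 hours. Values below 10 were considered active.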 Activity calls are given as the source filed them.
Columns and labels:
Test in all cases: NCI-60 one-dose screen, 48 h (100 = growth as untreated, 0 = no growth, -100 = all killed)
Details in all cases: 10 µM unless noted
NCI-H23 lung = tested on: NCI-H23 lung
NCI-H226 lung = tested on: NCI-H226 lung
NCI-H322M lung = tested on: NCI-H322M lung
HOP-62 NSCLC = tested on: HOP-62 NSCLC
NCI-H460 lung = tested on: NCI-H460 lung
HOP-92 NSCLC = tested on: HOP-92 NSCLC
NCI-H522 lung = tested on: NCI-H522 lung
A549/ATCC NSCLC = tested on: A549/ATCC NSCLC
786-0 renal = tested on: 786-0 renal
COLO 205 colon = tested on: COLO 205 colon
DU-145 prostate = tested on: DU-145 prostate
K-562 leukemia = tested on: K-562 leukemia
MALME-3M melanoma = tested on: MALME-3M melanoma
MDA-MB-231 breast = tested on: MDA-MB-231 breast
RXF 393 renal = tested on: RXF 393 renal
SF-268 CNS = tested on: SF-268 CNS
SF-295 CNS = tested on: SF-295 CNS
SF-539 CNS = tested on: SF-539 CNS
UACC-257 melanoma = tested on: UACC-257 melanoma
M14 melanoma = tested on: M14 melanoma

Measured: growth

N#C/C(=C\c1ccc(-c2cccc(Cl)c2)o1)C(=O)Nc1ncc(Cc2ccc(Cl)cc2)s1
inactive: NCI-H23 lung 59.6% | NCI-H226 lung 74% | NCI-H322M lung 33.6% | HOP-62 NSCLC 15.9% | NCI-H460 lung 25% | HOP-92 NSCLC 79.8% | NCI-H522 lung 83.4% | A549/ATCC NSCLC 31.6% | 786-0 renal 37.3% | COLO 205 colon 83.7% | DU-145 prostate 55.9% | K-562 leukemia 80.6% | MALME-3M melanoma 42.7% | MDA-MB-231 breast 34.1% | RXF 393 renal 86.7% | SF-268 CNS 72% | SF-295 CNS 45.3% | SF-539 CNS 56.6% | UACC-257 melanoma 23.9% | M14 melanoma 62.5%

Clc1ccc2nn3c4ccccc4c(OCCN4CCOCC4)nc3c2c1
inactive: NCI-H23 lung 87.1% | NCI-H226 lung 94.6% | NCI-H322M lung 84.4% | HOP-62 NSCLC 90.6% | NCI-H460 lung 99.9% | HOP-92 NSCLC 72.9% | NCI-H522 lung 74.5% | A549/ATCC NSCLC 91.8% | 786-0 renal 80.9% | COLO 205 colon 90% | DU-145 prostate 98.9% | K-562 leukemia 88.2% | MALME-3M melanoma 134% | MDA-MB-231 breast 81.4% | RXF 393 renal 79.3% | SF-268 CNS 91.8% | SF-295 CNS 93.9% | SF-539 CNS 91.6% | UACC-257 melanoma 107% | M14 melanoma 122%

CC(C)C1C2=C(NCCN1C(=O)c1ccncc1)C(C)(C)N(Cc1ccccc1)C2=O (stereo not given)
inactive: NCI-H23 lung 99.6% | NCI-H226 lung 107% | NCI-H322M lung 110% | HOP-62 NSCLC 103% | NCI-H460 lung 116% | HOP-92 NSCLC 103% | NCI-H522 lung 80.9% | A549/ATCC NSCLC 95.2% | 786-0 renal 105% | COLO 205 colon 109% | DU-145 prostate 105% | K-562 leukemia 98.1% | MALME-3M melanoma 96.6% | MDA-MB-231 breast 100% | RXF 393 renal 126% | SF-268 CNS 96.9% | SF-295 CNS 96.5% | SF-539 CNS 108% | UACC-257 melanoma 105% | M14 melanoma 101%

CCOC(=O)CC[C@H](NC(=O)c1ccc(N(C)Cc2cnc3nc(N)nc(N)c3n2)c2ccccc12)C(=O)OCC
inactive: NCI-H23 lung 25.5% | NCI-H226 lung 72.6% | NCI-H322M lung 46.3% | HOP-62 NSCLC 29.4% | NCI-H460 lung 13.8% | HOP-92 NSCLC 51.7% | NCI-H522 lung 22.4% | 786-0 renal 27.5% | COLO 205 colon 36.9% | DU-145 prostate 28.3% | K-562 leukemia 18.8% | MALME-3M melanoma 62.1% | MDA-MB-231 breast 59.4% | RXF 393 renal 48.7% | SF-268 CNS 32.9% | SF-295 CNS 24.3% | SF-539 CNS 26.1% | UACC-257 melanoma 25.3% | M14 melanoma 23%
active: A549/ATCC NSCLC 9.28%

O=c1ccc2ccc(OCCN3CCCCC3)cc2o1
active: HOP-92 NSCLC -17.3% | K-562 leukemia -17.2%
inactive: NCI-H23 lung 98.4% | NCI-H226 lung 103% | NCI-H322M lung 97% | HOP-62 NSCLC 84.5% | NCI-H460 lung 108% | NCI-H522 lung 86.6% | A549/ATCC NSCLC 98% | 786-0 renal 99.5% | COLO 205 colon 98.5% | DU-145 prostate 118% | MALME-3M melanoma 107% | MDA-MB-231 breast 95.7% | RXF 393 renal 114% | SF-268 CNS 110% | SF-295 CNS 98.8% | SF-539 CNS 106% | UACC-257 melanoma 89.3% | M14 melanoma 96.1%

Cc1ccc(Cc2cnc(NC(=O)/C=C/c3ccc(C)o3)s2)cc1
inactive: NCI-H23 lung 56% | NCI-H226 lung 69.9% | NCI-H322M lung 48.1% | HOP-62 NSCLC 53.6% | NCI-H460 lung 12% | HOP-92 NSCLC 59.5% | NCI-H522 lung 19.3% | A549/ATCC NSCLC 35.7% | 786-0 renal 42% | COLO 205 colon 23.2% | DU-145 prostate 33.9% | K-562 leukemia 18.6% | MALME-3M melanoma 35.2% | MDA-MB-231 breast 67.9% | RXF 393 renal 41.6% | SF-268 CNS 52.9% | SF-295 CNS 23.6% | SF-539 CNS 23.6% | UACC-257 melanoma 62.5% | M14 melanoma 12.1%

ClC(Cl)c1nc(-c2ccccc2)n2nc(-c3ccccc3)cc2n1
active: NCI-H23 lung -17.6% | NCI-H322M lung -41.7% | HOP-62 NSCLC -3.61% | NCI-H460 lung -58.2% | HOP-92 NSCLC 3.98% | A549/ATCC NSCLC -16.2% | COLO 205 colon -40.3% | DU-145 prostate -12% | MDA-MB-231 breast 2.2% | RXF 393 renal -68% | SF-295 CNS -13.1% | SF-539 CNS 0.564%
inactive: NCI-H226 lung 86.9% | NCI-H522 lung 29.9% | 786-0 renal 42.9% | K-562 leukemia 31.2% | MALME-3M melanoma 55.9% | SF-268 CNS 11.9% | UACC-257 melanoma 33.9% | M14 melanoma 32.3%

COc1cc(/C=N/NC(=O)c2ccc(-n3cc(-c4ccccc4)nn3)cc2)cc(OC)c1OC
active: MALME-3M melanoma -1.82%
inactive: NCI-H23 lung 59.1% | NCI-H226 lung 32.5% | NCI-H322M lung 60.6% | HOP-62 NSCLC 71.7% | NCI-H460 lung 41.5% | HOP-92 NSCLC 86.9% | NCI-H522 lung 68.3% | A549/ATCC NSCLC 81.2% | 786-0 renal 93.8% | COLO 205 colon 56.7% | DU-145 prostate 56.9% | K-562 leukemia 60.6% | MDA-MB-231 breast 78.2% | RXF 393 renal 68.7% | SF-268 CNS 57.9% | SF-295 CNS 88% | SF-539 CNS 53.2% | UACC-257 melanoma 53.9% | M14 melanoma 26.6%

C=CCN=c1sc(-c2ccc3ccccc3c2)cn1NC(=O)c1cc2ccc1CCc1ccc(cc1)CC2
inactive: NCI-H23 lung 55.8% | NCI-H226 lung 75.2% | NCI-H322M lung 97.6% | HOP-62 NSCLC 75.2% | NCI-H460 lung 52.3% | HOP-92 NSCLC 59.6% | NCI-H522 lung 76.4% | A549/ATCC NSCLC 56.1% | 786-0 renal 70.1% | COLO 205 colon 44.5% | DU-145 prostate 75% | K-562 leukemia 35% | MALME-3M melanoma 76.7% | MDA-MB-231 breast 92.9% | RXF 393 renal 74.1% | SF-268 CNS 62.3% | SF-295 CNS 46% | SF-539 CNS 77.9% | UACC-257 melanoma 48.7% | M14 melanoma 75.6%

COc1ccc(-c2cc(-c3cn(-c4cccc(Cl)c4)nc3-c3ccc(OC)cc3)on2)cc1
inactive: NCI-H23 lung 95.3% | NCI-H226 lung 89.9% | NCI-H322M lung 86.9% | HOP-62 NSCLC 107% | NCI-H460 lung 98.6% | HOP-92 NSCLC 104% | NCI-H522 lung 74.8% | A549/ATCC NSCLC 83% | 786-0 renal 100% | COLO 205 colon 116% | DU-145 prostate 113% | K-562 leukemia 84.7% | MALME-3M melanoma 127% | MDA-MB-231 breast 80.9% | RXF 393 renal 102% | SF-268 CNS 108% | SF-295 CNS 108% | SF-539 CNS 112% | UACC-257 melanoma 112% | M14 melanoma 101%

N#Cc1c(-c2cccc(Cl)c2)cc(-c2cccnc2)[nH]c1=O
inactive: NCI-H23 lung 85.6% | NCI-H226 lung 87.9% | NCI-H322M lung 94.4% | HOP-62 NSCLC 69.5% | NCI-H460 lung 96.3% | HOP-92 NSCLC 80.2% | NCI-H522 lung 76.1% | A549/ATCC NSCLC 93% | 786-0 renal 96.7% | COLO 205 colon 93.4% | DU-145 prostate 94.9% | K-562 leukemia 43.9% | MALME-3M melanoma 62.5% | MDA-MB-231 breast 81.9% | RXF 393 renal 100% | SF-268 CNS 79.9% | SF-295 CNS 75.9% | SF-539 CNS 71.6% | UACC-257 melanoma 68.2% | M14 melanoma 54.2%

N#Cc1ccc(O)c(C2=NCC(c3ccc(-c4ccccc4)cc3)O2)c1 (stereo not given)
inactive: NCI-H23 lung 27.8% | NCI-H226 lung 29.8% | NCI-H322M lung 33% | HOP-92 NSCLC 35% | 786-0 renal 20.1% | DU-145 prostate 30.5% | MALME-3M melanoma 17.4% | MDA-MB-231 breast 25% | RXF 393 renal 42.2% | SF-268 CNS 19.7% | SF-295 CNS 19.4% | UACC-257 melanoma 13.2%
active: HOP-62 NSCLC 2.79% | NCI-H460 lung 1.31% | NCI-H522 lung -8.42% | A549/ATCC NSCLC 2.62% | COLO 205 colon 1.08% | K-562 leukemia 7.82% | SF-539 CNS -9.06% | M14 melanoma -16.6%

CC(C)c1ccc2c(c1)CC[C@H]1[C@](C)(C(=O)OCC#CCN3CCCC3)CCC[C@]21C
inactive: NCI-H23 lung 61.3% | NCI-H226 lung 81.8% | NCI-H322M lung 93.8% | HOP-62 NSCLC 94.1% | NCI-H460 lung 96.9% | HOP-92 NSCLC 65.2% | NCI-H522 lung 85.8% | A549/ATCC NSCLC 75% | 786-0 renal 84.1% | COLO 205 colon 44.7% | DU-145 prostate 89.3% | K-562 leukemia 39.8% | MALME-3M melanoma 70.8% | MDA-MB-231 breast 100% | RXF 393 renal 74% | SF-268 CNS 89.1% | SF-295 CNS 97.5% | SF-539 CNS 77.8% | UACC-257 melanoma 82.4% | M14 melanoma 82.4%

CCn1cc(Cc2cc(C(=O)Nc3cc4cc(OC)c(OC)cc4c(C)n3)ccc2Cl)cn1
inactive: NCI-H23 lung 52% | NCI-H226 lung 30.8% | NCI-H322M lung 102% | HOP-62 NSCLC 39.8% | NCI-H460 lung 76.3% | HOP-92 NSCLC 47.1% | NCI-H522 lung 17.6% | A549/ATCC NSCLC 38.9% | 786-0 renal 51.7% | COLO 205 colon 46.4% | DU-145 prostate 55.3% | K-562 leukemia 34.4% | MALME-3M melanoma 63.4% | MDA-MB-231 breast 36.3% | RXF 393 renal 73.2% | SF-268 CNS 49.3% | SF-295 CNS 39.7% | UACC-257 melanoma 40.9% | M14 melanoma 32.6%
active: SF-539 CNS 8.23%

— PubChem BioAssay (NCI)
